# Assay outcomes as filed in PubChem.
# PLC-gamma1 inh: PLC-gamma1 enzyme inhibitors, primary screen, biochemical, fluorescence, purified enzyme. 1-phosphatidylinositol 4,5-bisphosphate phosphodiesterase gamma-1 (Homo sapiens), P19174. AID 720700, 2013. hit rate 0.84% among 370,000. fluorogenic substrate. inhibition, % at 12.2 µM; in the data active = inhibition above about 9.5%
# PLCb3 inh: human PLC-beta3 inhibitors, primary screen, biochemical, fluorescence. 1-phosphatidylinositol 4,5-bisphosphate phosphodiesterase beta-3 (Homo sapiens), Q01970. Purified PLC-beta3, fluorogenic substrate. inhibition, % at 12.2 µM. hit rate 0.18% among 370,000. AID 720704, 2013; in the data active = inhibition above about 11%;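 also: 0% = median of compound wells on plate and 100% = full blocker control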
# KLK7 zymogen act: proKLK7 zymogen activators, primary screen, biochemical, fluorescence intensity | Kallikrein-7 (Homo sapiens), P49862 | purified proKLK7, EDANS-DABCYL substrate fluorescence; 100% is mature enzyme control, 0% vehicle | activation, % at 7 µM | hit rate 0.9% among 370,000;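 active = activation above the mean of all tested compounds plus 3 SD, computed per campaign excluding outliers beyond control limits, cut at about 13% in these data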
# ADAM17 inh: ADAM17 inhibitors, primary screen, biochemical, QFRET; recombinant ADAM17, EDANS/DABCYL FRET peptide cleavage; inhibition, % at 6.95 µM; hit rate 0.83% among 370,000; AID 720648, 2013;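 active = inhibition above the mean of compounds lying between control limits plus 3 SD, set per campaign, cut at about 8.5% in these data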;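 also: 0% = DMSO-only wells as the low control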
# ADAM10 inh: human ADAM10 inhibitors, primary screen, biochemical, QFRET, HTS. recombinant ADAM10, EDANS/DABCYL FRET peptide cleavage, 3 h. Disintegrin and metalloproteinase domain-containing protein 10 (Homo sapiens), O14672. AID 720582, 2013. hit rate 0.62% among 370,000. inhibition, % at 7 µM;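 active = inhibition above a per-campaign cutoff equal to the mean of compounds falling between control-based bounds plus 3 SD, cut at about 20% in these data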;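 also: 0% = DMSO wells while the 100% control is not disclosed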
# sPLA2-III inh: human group III sPLA2 inhibitors, primary screen, biochemical, QFRET, BODIPY PC-A2 liposome substrate; Group 3 secretory phospholipase A2 (Homo sapiens), Q9NZ20; QFRET BODIPY PC-A2 liposome hydrolysis, fluorescence; inhibition, % at 12.2 µM; hit rate 0.56% among 370,000;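 active = inhibition above mean plus 3 SD of compounds lying within the high and low control bounds, cut at about 19% in these data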;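 also: 0% = median of test compound wells and 100% = no enzyme DMSO wells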
# hGIII sPLA2 conf: human group III sPLA2 inhibitors, confirmation, biochemical, QFRET, triplicate. inhibition, % at 12.2 µM. recombinant hGIII-sPLA2, BODIPY PC-A2 QFRET fluorescence. shares compounds with sPLA2-III inh. hit rate 34% among 2,000;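 active = mean inhibition across triplicates above the hit cutoff set in the earlier primary screen, cut at about 19% in these data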;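 also: 0% = enzyme with DMSO and 100% = DMSO wells lacking enzyme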
# BODIPY interf: 535nm fluorescence optical interference, confirmation, artefact control for HGIII-sPLA2 inhibitor project, biochemical, QFRET; inhibition, % at 12.2 µM; shares compounds with sPLA2-III inh; BODIPY FL product fluorescence interference; hit rate 8.5% among 2,000;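 active = average inhibition above the solvent-only control mean plus 3 SD, cut at about 6% in these data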;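 also: 0% = DMSO with substrate plus product and 100% = DMSO with substrate alone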
# 535nm interf DR: 535nm fluorescence optical interference, dose response, artefact control for HGIII-sPLA2 inhibitor project, biochemical, QFRET. shares compounds with sPLA2-III inh. IC50, µM. 240 tested, under 10 active. BODIPY FL product fluorescence interference, cell-free;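 active = IC50 at or below 10 µM; inactive = IC50 above 10 µM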
# * marks the source's active call; other numbers are inactive results; i = inactive; nt = no result given; ! = not confirmed by another sample. This is a sample that favours compounds with a hit; in the whole collection about 3.4% have one here.
SMILES,PLC-gamma1 inh,PLCb3 inh,KLK7 zymogen act,ADAM17 inh,ADAM10 inh,sPLA2-III inh,hGIII sPLA2 conf,BODIPY interf,others
CCCCCCCCN1CCS(=O)(=O)N(Cc2ccc(C)cc2)C(C(=O)OC)C1 (configuration not stated),-3,-1,0,2,1,-3,nt,nt,
Cc1c(O)ccc2c(CC(=O)N[C@@H](Cc3c[nH]c4ccccc34)C(=O)O)cc(=O)oc12,-451,i,-28,-205,-435,-6,nt,nt,
CCc1cccc(CC)c1NC(=S)NCC(c1cccnc1)N1CCOCC1 (configuration not stated),6,-4,1,-6,-3,24*,18,-6,
Clc1ccccc1OCCCn1ccnc1,0,-3,0,-5,0,-3,nt,nt,
Cc1c(Cl)c(C(=O)NNC(=S)Nc2ccc(F)cc2)nn1C,3,2,0,4,5,34*,41*,5,535nm interf DR=>122
CCC(C)Cn1cnc2c(Sc3c([N+](=O)[O-])ncn3C)nc(N)nc21 (configuration not stated),2,2,0,0,-1,2,nt,nt,
COc1cc(CNn2cn[nH]c2=S)cc(Cl)c1OCc1ccc(F)cc1,1,4,0,-1,11,5,nt,nt,
CCOC(=O)[C@@]12CCCC=C1N(CCc1ccc(Cl)cc1)C(=O)[C@H]2CC(=O)N1CCCCC1,9,-1,0,3,1,-3,nt,nt,
CCOCCCn1c(=NC(C)=O)c(C#N)cc2c(=O)n3cccc(C)c3nc21,-142,-212,12,i,i,-1,nt,nt,
COc1ccc(NS(=O)(=O)c2cc(N)ccc2N2CCCC2)cc1,-24,-34,-2,-24,-112,21*,8,3,
FC(F)(F)c1cnc(NNC(=S)Nc2cccnc2)c(Cl)c1,-6,-4,1,2,7,20*,33*,1,535nm interf DR=>122
O=[N+]([O-])c1ccccc1C=NNC(=S)NN=Cc1ccccc1[N+](=O)[O-],3,-1,0,-1,-12,24*,49*,7.3*,
C=CCS/C(N)=N\N=C\c1cc(Br)cc([N+](=O)[O-])c1O,-2,-14,-1,-4,3,38*,30*,-2,535nm interf DR=>122
CCOc1ccc(C(=O)NC(=S)Nc2ncccc2C)cc1[N+](=O)[O-],3,1,0,3,15,20*,10,-8,
CC(=O)c1cc(-c2cnn(Cc3ccccc3)c2)c(=O)n2c1CCC2,-12,-21,0,3,2,0,nt,nt,
COc1cccc(CNC(=O)C2CCCN(c3ncccn3)C2)c1OC (configuration not stated),-10,-9,0,-8,-28,-1,nt,nt,
O=C(COc1ccc(Br)cc1Cl)NC1CCCCC1,0,-1,0,3,-6,1,nt,nt,
COc1ccc(NC(=O)Nc2cnccn2)cc1,0,-7,0,-8,-29,22*,2,-4,
CCOC1(c2ccccc2)OC(=O)c2ccccc21 (configuration not stated),1,-1,0,-5,-3,22*,0,-5,
Cc1ccc(-c2cnc(N)n2C)cc1C,-7,-9,0,-2,-5,20*,9,-13,
O=C(O)/C=C/C(=O)Nc1ccc(C2(c3ccc(NC(=O)/C=C/C(=O)O)cc3)c3ccccc3-c3ccccc32)cc1,-2,-14,-2,5,6,22*,-12,-4,
COc1cc(N(C)C)ccc1C=c1c2ccccc2n2c1cc(-c1ccccc1)[n+]2C,-14,-23,2,2,-29,45*,52*,-19,535nm interf DR=>122
C#CCN1C(=O)[C@@](O)(c2cccn2C)c2cc(F)ccc21,7,0,0,3,-2,5,nt,nt,
CC1CCCN(CCCNC(=O)c2cc3c(Cl)nc4ccccc4c3s2)C1 (configuration not stated),3,1,0,-3,4,-10,nt,nt,
COc1ccccc1C(=O)N1CCC2CCNC2C1 (configuration not stated),2,-1,0,-5,-11,17,nt,nt,
SMILES,PLC-gamma1 inh,PLCb3 inh,KLK7 zymogen act,ADAM17 inh,ADAM10 inh,sPLA2-III inh,hGIII sPLA2 conf,BODIPY interf,others
O=C(CN1C(=O)NC(Cc2c[nH]c3ccccc23)C1=O)Nc1cccc(S(=O)(=O)N2CCCC2)c1 (configuration not stated),0,-5,1,2,4,-111,nt,nt,
C=CCN1C(=O)c2ccc(C(=O)OCC(=O)Nc3ccccc3OC)cc2C1=O,5,-6,1,-4,-6,20*,-2,-4,
Cc1ccc(N2CN(Cc3ccco3)CNC2=S)c(C)c1,-3,-1,0,-4,-7,25*,11,-9,
NC(=O)[C@@H]1CCCN1C(=O)[C@H]1O[C@@H](n2ccc(N)nc2=O)[C@H](O)[C@@H]1O,-8,2,1,-5,-10,6,nt,nt,
O=C(NCC1CCCO1)c1nn2c(c1Cl)NC(c1ccc(F)cc1)CC2C(F)(F)F (configuration not stated),-1,-1,0,-4,0,-8,nt,nt,
CCCCCCCCN1C(=O)[C@@H](CC(=O)NCC23CC4CC(CC(C4)C2)C3)C[C@@]2(C(=O)OC)C1=C[C@H](C(C)(C)C)O[C@@H]2C,4,0,0,-3,-11,21*,-17,-16,
O=C(N/N=C1\CCSc2ccc(F)cc21)c1cccnc1,-6,-13,-5,-3,-9,7,nt,nt,
O=C(NNC(=O)c1ccc2ccccc2c1O)Nc1ccc(F)cc1,-51,-88,-3,-128,-416,28*,30*,1,535nm interf DR=>122
CCN(CC)C(=O)CNC(=S)N(CCCN1CCOCC1)Cc1cccs1,4,0,-1,2,1,20*,3,-11,
